Among all 190,000 compounds or so, about 80 (0.04%) were called active. No stated cut-off is given here; in the data, active means inhibition above about 40%. Not all results are given here.
These molecules were tested against Bcl-2-like protein 1 (Homo sapiens) (UniProt Q07817) (assay: inhibitors of Bim-Bcl-XL binding, primary screen, biochemical, multiplexed, bead flow cytometry, human Bcl-XL (AID 1007)). Conditions: Bim peptide-Bcl-XL binding, fluorescence, at 10 µM, active compounds read high.
Chain of Bcl-2-like protein 1 (Homo sapiens) (Q07817 whole entry, looked up): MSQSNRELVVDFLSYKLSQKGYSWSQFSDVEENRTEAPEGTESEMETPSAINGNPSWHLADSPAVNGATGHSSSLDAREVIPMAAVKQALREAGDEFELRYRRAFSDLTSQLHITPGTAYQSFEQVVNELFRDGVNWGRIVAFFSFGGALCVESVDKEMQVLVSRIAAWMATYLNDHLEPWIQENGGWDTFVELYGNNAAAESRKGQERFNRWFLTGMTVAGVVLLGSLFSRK

inhibition, inactive:
CC1CC(=S)Nc2ccccc2N1Cc1ccccc1 (configuration not stated) -6%
CSc1ccccc1NC(=O)Cc1ccc(Br)cc1 -4%
CCCN(CC(=O)Nc1ccccc1C)C(=O)c1cc(=O)[nH]c2ccccc12 2%
Cc1cc(=O)oc2c1c(C)nn2-c1ccc(Cl)cc1 1%
COc1ccc(C(C)=O)cc1CSc1nc2nc(C)cc(C)n2n1 -2%
Cc1nc(S(=O)(=O)c2ccc(Br)cc2)nc2c1CCC2 0%
COc1cc(C(=O)N2C(=O)c3cccc(N)c3C2=O)cc(OC)c1OC -2%
Cc1ccc(C)c(OCC(=O)N2CCN(C(=O)c3ccco3)CC2)c1 -8%
COc1cc(C(=O)Nc2cc(C(F)(F)F)ccc2N2CCOCC2)ccc1O -6%
CCCn1nc(Oc2nc(NC(C)C)nc(N(C)C)n2)ccc1=O -2%
NS(=O)(=O)c1ccc(NC(=O)/C=C/c2ccccc2Cl)cc1 1%
NNC(=O)COc1ccc(C2SCCS2)cc1 0%
COc1ccc(-n2nnnc2SCC(=O)NCc2cccs2)cc1 1%
Cn1c(-c2ccc(F)cc2)cnc1SCC(=O)NNC(=O)Cc1ccccc1 0%
Cc1ccc(CC(=O)Nc2cccc(C#N)c2)cc1 -4%
C[C@H](NC(=O)c1ccccc1Cl)C(=O)OCCOc1cccc(Cl)c1 -14%
Cn1nnnc1NCc1ccc(Cl)c(Cl)c1 0%
COc1ccc(CNC(=O)C2CCN(S(C)(=O)=O)CC2)cc1 -3%
CC(Nc1ccccc1)c1cccnc1 (configuration not stated) -2%
CCOC(=O)NC(=O)CSc1nnc(SCCC(=O)O)s1 -10%
O=C(Nc1ccccc1-c1ccccc1)c1cccs1 -3%
CC(C)(C)c1ccc(C(=O)NCc2nnc(SCC(=O)N3CCCc4ccccc43)n2-c2ccccc2)cc1 -8%
Cc1ccc(O)c(-c2cc(C(=O)NCc3ccccc3)[nH]n2)c1 -3%
C/C(N)=C(/C#N)C(=O)COC(=O)c1cc(-c2cccc(Br)c2)nc2ccccc12 -1%
CCOC(=O)N1CCN(C(=O)c2ccccc2N(Cc2ccccc2)S(=O)(=O)c2ccc(OC)cc2)CC1 0%
Cc1ccc(S(=O)(=O)/N=S(\C)C(C)C)cc1 (configuration not stated) -3%
COc1ccccc1CNC(=O)CNC(=O)c1cn(-c2ccccc2OC)c(=O)c2ccccc12 -2%
CC(=O)OC(COc1ccc(F)cc1)Cn1cnc2ccccc21 (configuration not stated) -4%
O=C(Nc1ccc(F)c([N+](=O)[O-])c1)C1CC(=O)N(Cc2ccccc2)C1 (configuration not stated) 0%
Cc1ccnc2nc(C(=O)OCC(=O)N(CC(C)C)CC(C)C)nn12 -7%
Cc1ccc(OCC(=O)Nc2ccccc2Sc2ccc(Cl)cc2)c([N+](=O)[O-])n1 0%
O=C1N/C(=N\N=C\c2ccco2)SC1Cc1ccc(F)cc1 (configuration not stated) -4%
CCNC(=O)NC(=O)C(C)OC(=O)C1CCN(S(=O)(=O)c2ccccc2F)CC1 (configuration not stated) -2%
CN1CCN(/N=C2/C(=O)Nc3ccc([N+](=O)[O-])cc32)CC1 0%
COc1ccc(CN2CCC(c3nc4ccc(Cl)cc4[nH]3)CC2)cc1 0%
CC(=O)Nc1ccc(S(=O)(=O)N(C)c2ccc(OCC(=O)OCC(=O)N3CCCCC3)cc2)cc1 -3%
Cc1cc(C)cc(NC(=O)COC(=O)c2cc(C)oc2C)c1 -4%
O=C(CN1CCN(C/C=C/c2ccccc2)CC1)Nc1ccc(F)cc1F -1%
CN=C(c1ccccc1)c1c(C)cccc1C -9%
COc1cccc(OCCCN2CCCCCC2)c1 -1%
Cc1cc(O)ccc1NC1=CC(=O)CC(C)(C)C1 0%
C#CCNC(=O)C1=C[C@@H](c2ccccc2)[C@H](CCCO)[C@@H](OCC)O1 -1%
